The panel holds about 83,000 compounds, 20% with a hit somewhere; the sample as a whole holds those more often.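 Treatment: one concentration, 48 hours, 96-well format. Scoring: percent growth, with anything below 10 considered active.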 Values without a mark were called inactive. Active and inactive are the calls of the source.
Key:
Experiment in all cases: NCI-60 one-dose screen, 48 h (100 = growth as untreated, 0 = no growth, -100 = all killed)
Details in all cases: 10 µM unless noted
SK-MEL-2 melanoma = system: SK-MEL-2 melanoma
EKVX NSCLC = system: EKVX NSCLC
SN12C renal = system: SN12C renal
UO-31 renal = system: UO-31 renal
TK-10 renal = system: TK-10 renal
ACHN renal = system: ACHN renal
CAKI-1 renal = system: CAKI-1 renal
CCRF-CEM leukemia = system: CCRF-CEM leukemia
MOLT-4 leukemia = system: MOLT-4 leukemia
SR leukemia = system: SR leukemia
RPMI-8226 leukemia = system: RPMI-8226 leukemia
OVCAR-8 ovarian = system: OVCAR-8 ovarian
OVCAR-5 ovarian = system: OVCAR-5 ovarian
OVCAR-4 ovarian = system: OVCAR-4 ovarian
SK-OV-3 ovarian = system: SK-OV-3 ovarian
IGROV1 ovarian = system: IGROV1 ovarian
OVCAR-3 ovarian = system: OVCAR-3 ovarian
HS 578T breast = system: HS 578T breast
NCI/ADR-RES ovarian = system: NCI/ADR-RES ovarian

SMILES	growth (SK-MEL-2 melanoma)	growth (EKVX NSCLC)	growth (SN12C renal)	growth (UO-31 renal)	growth (TK-10 renal)	growth (ACHN renal)	growth (CAKI-1 renal)	growth (CCRF-CEM leukemia)	growth (MOLT-4 leukemia)	growth (SR leukemia)	growth (RPMI-8226 leukemia)	growth (OVCAR-8 ovarian)	growth (OVCAR-5 ovarian)	growth (OVCAR-4 ovarian)	growth (SK-OV-3 ovarian)	growth (IGROV1 ovarian)	growth (OVCAR-3 ovarian)	growth (HS 578T breast)	growth (NCI/ADR-RES ovarian)
Cc1nn(-c2cc(=O)[nH]c3ccc(Cl)cc23)c(N)c1C#N	100%	92.3%	102%	70.7%	133%	99%	85.8%	101%	110%	121%	97.7%	91.6%	99.3%	89.2%	102%	73.1%	105%	103%	97.4%
FC(F)(F)c1[nH]ncc1-c1nc2ccc3n[nH]c(C#Cc4cccnc4)c3c2c2c1CCCC2	65.8%	30.1%	37.9%	19.8%	46.4%	22.6%	-7% (active)	25.2%	14.9%	14.2%	47.7%	45.5%	67.3%	80.5%	27.8%	17.8%	54.2%	13.8%	72.1%
Cc1cc(C)nc(SC2=C(Nc3cccc(Cl)c3C)C(=O)N(Cc3ccccc3)C2=O)n1	69.6% [30 µM]	47.2% [30 µM]	70.1% [30 µM]	14.7% [30 µM]	60.5% [30 µM]	65.2% [30 µM]	60.8% [30 µM]	26.9% [30 µM]	4.41% [30 µM] (active)	–	12.5% [30 µM]	64.2% [30 µM]	81.8% [30 µM]	49% [30 µM]	91.6% [30 µM]	73% [30 µM]	64.6% [30 µM]	60.7% [30 µM]	52.1% [30 µM]
CCOC(=O)c1c(C)oc2ncnc(N3CCN(C(=S)Nc4ccccc4)CC3)c12	95.3%	91.2%	92.7%	75.1%	100%	92%	79.6%	92.3%	91.3%	94.5%	83.3%	94%	–	85.1%	96.9%	95.4%	103%	87%	90.3%
CCCCCCCCCCCCC[N+](C)(C)Cc1ccccc1	-80.2% (active)	3.49% (active)	-55.7% (active)	43.6%	-59.5% (active)	16.8%	76.5%	-14.8% (active)	-10.1% (active)	–	-50.9% (active)	-30.5% (active)	24.9%	8.67% (active)	4.31% (active)	-49.9% (active)	-61.1% (active)	-31.4% (active)	90.2%
N#Cc1c(N)n(CCNC(=O)c2ccccc2)c2nc3ccccc3nc12	90.3%	123%	120%	89.4%	102%	118%	115%	133%	44.7%	–	179%	102%	79%	114%	120%	76.3%	81.9%	179%	87.7%
OCC(O)c1nc2ccc3[nH]ncc3c2c2c1CCCC2 (stereo not drawn)	9.63% (active)	5.55% (active)	11.8%	7.51% (active)	4.51% (active)	4.18% (active)	7.54% (active)	6.71% (active)	1.37% (active)	-4.58% (active)	10.2%	10.8%	10.2%	50.4%	40.9%	10.4%	16.1%	-10.5% (active)	9.22% (active)
COc1ccc(/C=N/C2=C(C#N)C(c3ccc(N(C)C)cc3)c3ccc4ccccc4c3O2)cc1 (stereo not drawn)	62.6%	61.3%	72.3%	46.5%	132%	66%	19.6%	63.1%	54.4%	19.4%	63%	85.8%	88%	86.8%	73.7%	39.5%	38.2%	58.6%	46.7%

Reference: PubChem BioAssay (NCI)
